{"source": "PubChem BioAssay (NCATS)", "note": "Inconclusive results are not listed. A call without a number means that no potency is given here. Values without a mark were called inactive. Calls of active or inactive are those of the source. The call rests on the fitted dose curve; in most records, active means well fitted cell-killing curve with a large enough effect; inconclusive means small, poorly fitted or top-dose-only effect; inactive means no such curve, though single readings can be large or run the other way.", "data": [{"assay": "qHTS of pediatric cancer cell lines to identify multiple opportunities for drug repurposing: Primary screen for Rh30 cells (AID 1347107); further: nearly all actives have a fitted effect of over 75% in size", "details": "Rh30 rhabdomyosarcoma viability, CellTiter-Glo luminescence, 48 h; series mostly up to 46 µM", "method_in_brief": "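Cells (500-1,000/well) in growth media were settled 5 h at 37 degrees C, then given compounds for 48 h. Viability was read as CellTiter-Glo luminescence. Primary runs used MIPE at 11 points (0.78 nM-46 µM) and NPC at 8 points (0.59 nM-46 µM); follow-ups used 11 points.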", "values": [{"compound": "O=C1CC2(CCCC2)CC(=O)N1", "Potency": "inactive"}, {"compound": "CCN1CCCC1CN", "note": "(stereo not given)", "Potency": "inactive"}, {"compound": "CC(C)=CCC/C(C)=C/CC/C(C)=C/CCC(=O)OC/C=C(\\C)CCC=C(C)C", "Potency": "inactive"}, {"compound": "CC(=O)OCC[N+](C)(C)C", "Potency": "inactive"}, {"compound": "O=C(CCCl)NCCc1ccccc1", "Potency": "inactive"}, {"compound": "CO[C@@]1(NC(=O)CSC[C@@H](N)C(=O)O)C(=O)N2C(C(=O)O)=C(CSc3nnnn3C)CS[C@@H]21", "Potency": "inactive"}, {"compound": "O=C(O)c1ccccc1Nc1cc(Cl)ccc1C(=O)O", "Potency": "inactive"}, {"compound": "CC(=O)O[C@@H]1CC2C3CCc4cc(OC(=O)c5ccccc5)ccc4C3CCC2(C)[C@H]1OC(C)=O", "note": "(stereo not given in full)", "Potency": "inactive"}, {"compound": "CC(NN)c1ccccc1", "note": "(stereo not given)", "Potency": "inactive"}, {"compound": "Oc1ccccc1", "Potency": "inactive"}, {"compound": "O=C(O)Cc1ccc(OCCNC[C@H](O)c2ccccc2)cc1", "Potency": "inactive"}, {"compound": "C[C@@H]1C[C@H]2[C@@H]3CCC4=CC(=O)C=C[C@]4(C)[C@@]3(F)[C@@H](O)C[C@]2(C)[C@@]1(O)C(=O)COC(=O)c1ccncc1", "Potency": "inactive"}, {"compound": "NC(=O)COCCN1CCN(C(c2ccccc2)c2ccc(Cl)cc2)CC1", "note": "(stereo not given)", "Potency": "inactive"}, {"compound": "COc1ccccc1N1CCN(CC(O)COc2cc(OC)c(OC)c(OC)c2)CC1", "note": "(stereo not given)", "Potency": "inactive"}, {"compound": "Cc1cc(O)c2c(O)c3c(O)cccc3cc2c1", "Potency": "inactive"}, {"compound": "CCOC(=O)CN1CCCC1=O", "Potency": "inactive"}, {"compound": "Nc1nc2ccccc2n1Cc1ccc(F)cc1", "Potency": "inactive"}, {"compound": "NS(=O)(=O)c1cc(C(=O)NN2C[C@H]3[C@H]4CCC(C4)[C@H]3C2)ccc1Cl", "Potency": "inactive"}, {"compound": "CC(C)(C)c1ccc(C(=O)CCCCl)cc1", "Potency": "inactive"}, {"compound": "OCc1cccnc1", "Potency": "inactive"}, {"compound": "O=C(O)CCCC[P+](c1ccccc1)(c1ccccc1)c1ccccc1", "Potency": "inactive"}, {"compound": "CN(C)CCN1CCN(c2cccc(Cl)c2)C1=O", "Potency": "inactive"}, {"compound": "CC(=O)O[C@H]1CC[C@@]2(C)C(=CC[C@@H]3[C@@H]2CC[C@]2(C)C(C(C)=O)=CC[C@@H]32)C1", "Potency": "inactive"}, {"compound": "Cn1c(=O)c2c(ncn2CC(=O)O)n(C)c1=O", "Potency": "inactive"}, {"compound": "O=C1CC(c2ccc(Cl)cc2)CC(=O)N1", "Potency": "inactive"}, {"compound": "COC(=O)c1cc(S(N)(=O)=O)ccc1OC", "Potency": "inactive"}, {"compound": "CCCCCC1Nc2cc(C(F)(F)F)c(S(N)(=O)=O)cc2S(=O)(=O)N1", "note": "(stereo not given)", "Potency": "inactive"}, {"compound": "CC1CN(c2cc3c(cc2F)c(=O)c(C(=O)O)cn3-c2ccc(F)cc2F)CCN1", "note": "(stereo not given)", "activity change, negative = cytotoxic": "5.93% [at 4.84 µM]"}, {"compound": "CCOC(=O)C(=O)CCc1ccccc1", "Potency": "inactive"}, {"compound": "COC(=O)c1cc(Cl)ccc1OC", "Potency": "inactive"}]}, {"assay": "qHTS of pediatric cancer cell lines to identify multiple opportunities for drug repurposing: Primary screen for Rh41 cells (AID 1347108);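 further: luminescence drop marks cytotoxic hits; nearly all actives have a fitted effect of over 70% in size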", "details": "Rh41 rhabdomyosarcoma viability, CellTiter-Glo luminescence, 48 h; series mostly up to 46 µM", "method_in_brief": "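CRCs from 8- or 11-point titrations (lowest final 0.59 nM NPC, 0.78 nM MIPE). Cell viability: CellTiter-Glo after 48 h incubation, 15 min room-temperature development, luminescence imaging.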", "values": [{"compound": "CC(=O)OCC[N+](C)(C)C", "Potency": "inactive"}, {"compound": "O=C(CCCl)NCCc1ccccc1", "Potency": "inactive"}, {"compound": "CC(=O)O[C@@H]1CC2C3CCc4cc(OC(=O)c5ccccc5)ccc4C3CCC2(C)[C@H]1OC(C)=O", "note": "(stereo not given in full)", "Potency": "inactive"}, {"compound": "C[C@@H]1C[C@H]2[C@@H]3CCC4=CC(=O)C=C[C@]4(C)[C@@]3(F)[C@@H](O)C[C@]2(C)[C@@]1(O)C(=O)COC(=O)c1ccncc1", "Potency": "inactive"}, {"compound": "NC(=O)COCCN1CCN(C(c2ccccc2)c2ccc(Cl)cc2)CC1", "note": "(stereo not given)", "Potency": "inactive"}, {"compound": "NS(=O)(=O)c1cc(C(=O)NN2C[C@H]3[C@H]4CCC(C4)[C@H]3C2)ccc1Cl", "Potency": "inactive"}, {"compound": "CN(C)CCN1CCN(c2cccc(Cl)c2)C1=O", "Potency": "inactive"}, {"compound": "CC(=O)O[C@H]1CC[C@@]2(C)C(=CC[C@@H]3[C@@H]2CC[C@]2(C)C(C(C)=O)=CC[C@@H]32)C1", "Potency": "inactive"}, {"compound": "CCOC(=O)C(=O)CCc1ccccc1", "Potency": "inactive"}, {"compound": "COC(=O)c1cc(Cl)ccc1OC", "Potency": "inactive"}]}]}
